Source: ChEMBL document CHEMBL3988442, “University of Dundee, Small-Polar-MMV Screening Library” (2021)
For some of these results: Potency and affinity values are given separately.

Columns and labels:
Parameters in all cases: scale not given: direction of the effect not stated beside the values
[1] = molecular target: Protein translocase subunit SecA (Escherichia coli (strain K12)) (UniProt P10408); test: Assay to Identify E. coli SecA ATPase Inhibitors; assay type: functional; settings: 30 µM
[2] = molecular target: T1, Ubiquitin-activating enzyme e1, putative (Leishmania donovani (strain BPK282A1)) (UniProt E9BSI1); test: Leishmania donovani Ubiquitin Activating Enzyme (LdE1); assay type: functional; settings: 30 µM
T1 sequence (whole entry): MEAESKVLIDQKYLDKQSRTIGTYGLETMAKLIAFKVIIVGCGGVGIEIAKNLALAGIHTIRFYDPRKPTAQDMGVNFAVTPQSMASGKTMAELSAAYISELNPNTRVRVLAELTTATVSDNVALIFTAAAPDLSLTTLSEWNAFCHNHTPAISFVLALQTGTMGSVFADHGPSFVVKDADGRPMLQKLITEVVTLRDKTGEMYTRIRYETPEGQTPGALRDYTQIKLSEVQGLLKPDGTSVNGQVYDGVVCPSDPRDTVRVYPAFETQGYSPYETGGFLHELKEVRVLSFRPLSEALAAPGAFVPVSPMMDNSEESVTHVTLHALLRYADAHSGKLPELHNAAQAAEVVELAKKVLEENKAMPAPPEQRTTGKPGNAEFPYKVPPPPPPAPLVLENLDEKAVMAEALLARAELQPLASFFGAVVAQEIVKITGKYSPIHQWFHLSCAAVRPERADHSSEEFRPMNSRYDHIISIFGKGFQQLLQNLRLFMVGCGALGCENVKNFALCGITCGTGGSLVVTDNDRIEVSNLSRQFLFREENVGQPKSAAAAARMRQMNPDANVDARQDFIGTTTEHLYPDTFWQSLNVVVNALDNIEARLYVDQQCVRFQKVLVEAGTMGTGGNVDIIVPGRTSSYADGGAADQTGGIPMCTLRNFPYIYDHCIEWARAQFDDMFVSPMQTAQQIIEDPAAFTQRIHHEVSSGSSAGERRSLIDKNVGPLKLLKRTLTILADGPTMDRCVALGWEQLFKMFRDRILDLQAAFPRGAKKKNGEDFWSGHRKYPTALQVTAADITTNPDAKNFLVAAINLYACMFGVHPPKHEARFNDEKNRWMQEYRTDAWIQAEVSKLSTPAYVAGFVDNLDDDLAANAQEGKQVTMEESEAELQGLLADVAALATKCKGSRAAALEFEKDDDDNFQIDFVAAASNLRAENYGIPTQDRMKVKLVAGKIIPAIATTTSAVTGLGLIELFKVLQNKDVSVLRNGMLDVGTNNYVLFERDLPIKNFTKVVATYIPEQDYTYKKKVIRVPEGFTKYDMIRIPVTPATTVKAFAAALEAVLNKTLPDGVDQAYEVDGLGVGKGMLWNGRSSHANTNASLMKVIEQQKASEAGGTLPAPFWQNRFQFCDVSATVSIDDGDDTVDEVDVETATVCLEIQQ

[3] = molecular target: AMP-activated protein kinase, AMPK (Homo sapiens) (UniProt P54646+O43741+P54619+Q9UGJ0+Q9Y478+Q13131+Q9UGI9); test: AMP-dependent Kinase enzyme assay. An in vitro enzyme assay that detects ADP turnover that is directly proportional to AMPK activity. This uses naive AMPK that is activated during the assay with MK-8722; assay type: functional; settings: 30 µM
[4] = molecular target: Sialic acid-binding Ig-like lectin 9 (Homo sapiens) (UniProt Q9Y336); test: Hs-Siglec9 ALPHAscreen SOP 20170721; settings: 10 µM
Trypanosoma cruzi = test: Trypanosoma cruzi phosphomannomutase and mannose-1-phosphate guanylyltransferase assay; assay type: functional; settings: 10 µM
[5] = molecular target: T2, Arginase-2, mitochondrial (Homo sapiens) (UniProt P78540); test: in vitro enzyme assay to detect the production of urea directly proportional to the activity of Arginase II; assay type: functional; settings: 33.3 µM; note: in the data most compounds retested in dose-response had high values
T2 sequence (whole entry): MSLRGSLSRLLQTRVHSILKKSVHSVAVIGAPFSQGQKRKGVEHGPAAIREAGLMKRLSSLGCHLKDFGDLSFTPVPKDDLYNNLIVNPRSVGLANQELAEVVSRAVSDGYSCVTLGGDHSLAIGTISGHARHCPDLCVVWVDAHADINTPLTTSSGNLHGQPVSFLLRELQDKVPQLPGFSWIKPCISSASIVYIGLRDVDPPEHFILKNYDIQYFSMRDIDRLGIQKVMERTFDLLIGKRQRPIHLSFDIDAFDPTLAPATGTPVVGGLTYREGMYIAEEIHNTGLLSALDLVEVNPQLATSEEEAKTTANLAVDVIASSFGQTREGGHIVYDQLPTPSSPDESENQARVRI

[6] = molecular target: T3, Proteasome subunit beta (Trypanosoma cruzi) (UniProt O96673); test: Trypanosoma cruzi proteasome chymotrypsin-like activity (TcProtChymo) assay.; note: in the data most compounds retested in dose-response had high values; assay type: functional; settings: 9.37 µM
T3 sequence (whole entry): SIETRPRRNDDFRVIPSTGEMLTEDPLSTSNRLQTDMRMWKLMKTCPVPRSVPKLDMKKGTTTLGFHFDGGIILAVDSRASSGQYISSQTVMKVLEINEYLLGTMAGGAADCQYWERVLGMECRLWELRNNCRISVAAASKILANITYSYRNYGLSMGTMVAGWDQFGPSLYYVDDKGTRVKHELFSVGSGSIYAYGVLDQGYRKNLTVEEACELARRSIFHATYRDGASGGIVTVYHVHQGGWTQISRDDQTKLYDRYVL

Homo sapiens = organism: Homo sapiens; test: To identify inhibition of the IFN signalling (Jak-Stat) pathway via expression of an eGFP reporter gene under the control of an IFN-stimulated response element (ISRE) containing MxA promoter.; assay type: functional; settings: 30 µM
[7] = molecular target: T4, Tyrosyl-tRNA synthetase, putative (Trypanosoma cruzi (strain CL Brener)) (UniProt Q4DSP6); test: Trypanosoma cruzi tyrosyl tRNA synthetase (TcYRS) _High Tyrosine SOP; assay type: functional; settings: 30 µM; note: in the data most compounds retested in dose-response had high values
T4 sequence (whole entry): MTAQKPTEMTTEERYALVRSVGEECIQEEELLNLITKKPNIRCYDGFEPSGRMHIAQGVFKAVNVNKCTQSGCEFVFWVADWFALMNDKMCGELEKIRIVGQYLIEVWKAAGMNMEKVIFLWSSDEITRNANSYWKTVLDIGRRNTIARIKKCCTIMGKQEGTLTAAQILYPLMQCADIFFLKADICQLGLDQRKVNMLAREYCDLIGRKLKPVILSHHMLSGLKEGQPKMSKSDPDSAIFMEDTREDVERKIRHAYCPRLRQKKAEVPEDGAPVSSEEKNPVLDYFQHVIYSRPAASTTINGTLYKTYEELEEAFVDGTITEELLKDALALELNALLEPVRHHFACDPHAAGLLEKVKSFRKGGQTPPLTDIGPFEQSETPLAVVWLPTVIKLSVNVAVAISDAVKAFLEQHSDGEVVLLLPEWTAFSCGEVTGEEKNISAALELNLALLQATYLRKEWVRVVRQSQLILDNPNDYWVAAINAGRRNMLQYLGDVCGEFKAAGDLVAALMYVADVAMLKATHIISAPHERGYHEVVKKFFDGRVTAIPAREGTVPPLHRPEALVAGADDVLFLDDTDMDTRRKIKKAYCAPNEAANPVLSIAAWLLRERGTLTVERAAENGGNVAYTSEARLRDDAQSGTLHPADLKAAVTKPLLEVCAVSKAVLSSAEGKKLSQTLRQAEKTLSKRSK

[8] = molecular target: T4, Tyrosyl-tRNA synthetase, putative (Trypanosoma cruzi (strain CL Brener)); test: Trypanosoma cruzi tyrosyl tRNA synthetase (TcYRS) SOP; assay type: functional; settings: 30 µM
[9] = molecular target: Chromo domain-containing protein 1 (Saccharomyces cerevisiae (strain ATCC 204508 / S288c) (Baker's yeast)) (UniProt P32657); test: ScCHD-1 Enzyme Inhibition Assay; assay type: functional; settings: 30 µM; note: in the data most compounds retested in dose-response had high values
Chain of Chromo domain-containing protein 1 (Saccharomyces cerevisiae (strain ATCC 204508 / S288c) (Baker's yeast)) (P32657 whole entry, the tested form may be a part): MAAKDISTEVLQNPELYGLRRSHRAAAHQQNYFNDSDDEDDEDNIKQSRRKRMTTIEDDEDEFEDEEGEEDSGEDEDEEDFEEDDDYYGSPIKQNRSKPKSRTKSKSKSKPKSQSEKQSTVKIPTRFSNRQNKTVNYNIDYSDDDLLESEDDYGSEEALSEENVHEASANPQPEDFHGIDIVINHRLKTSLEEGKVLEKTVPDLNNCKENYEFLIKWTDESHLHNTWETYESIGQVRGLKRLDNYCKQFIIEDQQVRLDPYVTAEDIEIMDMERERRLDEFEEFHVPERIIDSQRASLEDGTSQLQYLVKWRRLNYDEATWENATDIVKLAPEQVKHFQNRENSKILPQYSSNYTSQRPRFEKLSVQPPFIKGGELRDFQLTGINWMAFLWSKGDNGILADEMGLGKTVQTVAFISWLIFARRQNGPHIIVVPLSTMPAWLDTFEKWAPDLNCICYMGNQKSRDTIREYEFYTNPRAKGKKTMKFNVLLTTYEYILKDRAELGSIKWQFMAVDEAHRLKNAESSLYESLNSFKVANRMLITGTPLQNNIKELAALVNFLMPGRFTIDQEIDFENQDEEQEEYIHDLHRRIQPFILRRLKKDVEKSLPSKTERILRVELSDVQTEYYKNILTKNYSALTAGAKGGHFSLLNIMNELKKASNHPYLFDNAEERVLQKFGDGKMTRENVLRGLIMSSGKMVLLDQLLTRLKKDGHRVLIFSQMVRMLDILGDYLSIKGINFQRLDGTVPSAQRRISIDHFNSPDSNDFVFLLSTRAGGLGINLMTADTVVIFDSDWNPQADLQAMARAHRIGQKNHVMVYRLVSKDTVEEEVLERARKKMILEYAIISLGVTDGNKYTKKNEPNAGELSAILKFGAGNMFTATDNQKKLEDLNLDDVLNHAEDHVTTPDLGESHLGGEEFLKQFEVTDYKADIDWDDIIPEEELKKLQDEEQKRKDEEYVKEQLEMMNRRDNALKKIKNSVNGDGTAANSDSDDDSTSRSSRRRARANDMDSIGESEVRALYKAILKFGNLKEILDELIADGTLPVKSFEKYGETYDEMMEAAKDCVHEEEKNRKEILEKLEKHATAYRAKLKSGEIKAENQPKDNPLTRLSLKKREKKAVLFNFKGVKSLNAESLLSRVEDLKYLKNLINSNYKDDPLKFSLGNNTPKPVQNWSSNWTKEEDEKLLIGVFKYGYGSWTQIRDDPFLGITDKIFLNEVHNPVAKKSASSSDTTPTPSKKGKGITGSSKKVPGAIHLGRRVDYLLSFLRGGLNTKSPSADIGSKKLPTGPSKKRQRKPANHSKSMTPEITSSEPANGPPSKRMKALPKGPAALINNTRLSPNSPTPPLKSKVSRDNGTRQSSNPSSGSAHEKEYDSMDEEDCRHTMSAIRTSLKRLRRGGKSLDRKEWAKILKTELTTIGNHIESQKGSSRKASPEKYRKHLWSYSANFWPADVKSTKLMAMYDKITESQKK

Chain of Sialic acid-binding Ig-like lectin 9 (Homo sapiens) (Q9Y336 whole entry): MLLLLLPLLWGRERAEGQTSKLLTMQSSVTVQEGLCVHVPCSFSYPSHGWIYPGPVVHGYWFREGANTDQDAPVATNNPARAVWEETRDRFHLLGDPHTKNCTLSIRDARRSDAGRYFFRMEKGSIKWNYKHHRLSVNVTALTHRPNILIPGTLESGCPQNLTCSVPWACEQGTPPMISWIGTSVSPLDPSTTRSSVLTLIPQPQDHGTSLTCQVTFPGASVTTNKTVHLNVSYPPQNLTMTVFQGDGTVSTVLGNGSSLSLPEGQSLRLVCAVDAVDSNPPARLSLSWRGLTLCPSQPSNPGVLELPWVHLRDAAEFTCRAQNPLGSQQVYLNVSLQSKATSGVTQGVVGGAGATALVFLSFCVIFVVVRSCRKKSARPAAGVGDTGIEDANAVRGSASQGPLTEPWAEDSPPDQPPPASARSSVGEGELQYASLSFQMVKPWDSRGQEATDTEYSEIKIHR
Chain of Protein translocase subunit SecA (Escherichia coli (strain K12)) (P10408 whole entry): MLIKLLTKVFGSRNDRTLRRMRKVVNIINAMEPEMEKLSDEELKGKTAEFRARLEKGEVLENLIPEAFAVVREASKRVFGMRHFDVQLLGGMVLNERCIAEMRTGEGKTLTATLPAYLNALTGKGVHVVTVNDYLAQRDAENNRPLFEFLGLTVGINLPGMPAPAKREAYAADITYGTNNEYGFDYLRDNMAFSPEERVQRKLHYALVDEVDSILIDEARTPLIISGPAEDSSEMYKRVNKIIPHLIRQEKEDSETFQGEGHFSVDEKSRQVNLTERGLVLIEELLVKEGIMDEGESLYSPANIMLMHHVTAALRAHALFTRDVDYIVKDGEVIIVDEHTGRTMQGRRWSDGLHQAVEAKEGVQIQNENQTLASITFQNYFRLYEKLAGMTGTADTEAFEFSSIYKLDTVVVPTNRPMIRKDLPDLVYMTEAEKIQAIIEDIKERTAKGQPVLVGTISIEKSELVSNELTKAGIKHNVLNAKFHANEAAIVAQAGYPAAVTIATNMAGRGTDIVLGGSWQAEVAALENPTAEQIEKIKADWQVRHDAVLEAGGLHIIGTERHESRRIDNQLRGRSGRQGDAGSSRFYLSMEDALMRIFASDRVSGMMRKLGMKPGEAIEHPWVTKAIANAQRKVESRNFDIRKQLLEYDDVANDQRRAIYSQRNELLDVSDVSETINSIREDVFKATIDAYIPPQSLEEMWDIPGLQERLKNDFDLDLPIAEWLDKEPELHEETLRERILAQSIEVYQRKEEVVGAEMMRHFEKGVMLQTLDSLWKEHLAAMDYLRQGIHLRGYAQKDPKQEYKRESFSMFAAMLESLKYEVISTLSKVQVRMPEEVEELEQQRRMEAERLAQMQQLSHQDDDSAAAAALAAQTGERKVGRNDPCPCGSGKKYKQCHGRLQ

Structure (SMILES) | Percent Effect [1] [%] | Percent Effect [2] [%] | Percent Effect [3] [%] | Percent Effect [4] [%] | Percent Effect (Trypanosoma cruzi) [%] | Percent Effect [5] [%] | Percent Effect [6] [%] | Percent Effect (Homo sapiens) [%] | Percent Effect [7] [%] | Percent Effect [8] [%] | Percent Effect [9] [%]
CN(C)C(=O)N1C[C@@H]2CCCO[C@@H]2[C@H](N(C)Cc2ccco2)C1 | -3.04 | 13.7 | 2.03 | 7.85 | 6.55 | -5.99 | 8.99 | -3.94 | 4.17 | 13.6 | -11.2
Cc1cnn(CC2CCCCN2C(=O)CN(C)C2CC2)c1 (stereo not given) | 0.161 | 26.6 | -0.801 | -3.2 | -0.103 | -1.94 | 16.8 | -1.15 | 6.25 | 15.2 | -24
CNc1nc(CNC(=O)Nc2ccccc2-c2noc(C)n2)cs1 | -1.81 | -2.63 | -2.79 | -0.349 | -3.19 | -1.92 | 3.01 | 17.1 | 1.47 | -4.88 | -4.83
COc1cc(CNC(=O)Nc2cc(C(F)(F)F)c[nH]c2=O)ccn1 | -3.54 | 13.2 | 2.48 | 10.4 | 1.13 | -3.06 | 12.7 | 7.49 | 0.49 | 12.2 | -11.3
Cn1cnnc1C1CCCN(C(=O)Cc2ccc3c(c2)OCCO3)C1 (stereo not given) | -1.87 | 13 | -0.424 | -2.52 | 3.82 | -1.05 | 13.7 | 13.2 | 7.62 | 18.8 | -15.4
O=C(CN1CCCCC1Cn1cncn1)NCCC1=CCCCC1 (stereo not given) | -9.27 | 7.59 | -1.31 | 4.8 | -2.55 | -0.76 | -4.5 | 30.9 | 2.46 | -3.8 | -6.11
O=C(NCc1ccccc1)c1nnc2ccc(N3CCOCC3)cc2n1 | -4.99 | -1.33 | 67.7 | 2.19 | -3.73 | -10.4 | 14.1 | 4.89 | 6.35 | 7.69 | -13.2
O=C1CCSCC(C(=O)N2CCCC2)N1 (stereo not given) | -1.89 | 0 | 2.29 | -5.9 | -3.33 | -1.36 | 3.37 | -3.33 | 1.07 | 5 | -1.55
CC(C)(C)c1cnc(CN2CCC(c3ccnn3CCO)CC2)o1 | -2.61 | 2.53 | 7.52 | 9.51 | 7.46 | -3.42 | -3.69 | 20.2 | 3.45 | 11.4 | -1.55
CC1CCCCN1CCNC(=O)c1ccn(-c2ccc(F)cc2)n1 (stereo not given) | -2.64 | 18.9 | 3.92 | 3.77 | 6.51 | -16 | 18.9 | 6.78 | -26.1 | 23.5 | -19.6
COc1cc(CNC(=O)NCc2c(C)cc(C)[nH]c2=O)ccc1C | -6.17 | 7.89 | -0.139 | 4.36 | 5.64 | 1.15 | 11.9 | 6.94 | 2.45 | 12.2 | -9.57
CN1CC(=O)N(c2cccnc2)CC12CCN(C(=O)C1CCCCC1)C2 (stereo not given) | 0.868 | 10.7 | 6.75 | 12.8 | -1.74 | -72.9 | 12.3 | 24 | 3.12 | 2.5 | -2.49
CC(C)OCCCNC(=O)c1ccc(-c2ccco2)[nH]c1=O | -4.6 | 10.8 | 60.2 | -6.26 | -7.83 | -1.6 | 10.1 | 12.9 | 6.4 | 11.1 | -5.48
Cc1nc(C)n(C2CCCN(C(=O)c3cc4ccccc4n3C)C2)n1 (stereo not given) | -3.87 | 7.79 | -8.41 | 1.64 | 5.78 | 0.632 | 6.71 | 17.1 | 7.62 | 9.41 | -16.3
NC(=O)C1CN(Cc2c[nH]cn2)CCN(C2CCOCC2)C1 (stereo not given) | 1.35 | 4.05 | 5.54 | 9.65 | -7.12 | 18.8 | 7.02 | 19.2 | 12.9 | 19.5 | -6.44
CCc1nc(C2CCCN2Cc2nnc(Cc3ccccc3)o2)no1 (stereo not given) | -3 | 0 | 2.23 | 3.12 | 8.52 | 1.9 | 5.25 | -2.79 | 1.91 | 2.35 | 4.27
COc1ccc(S(=O)(=O)NCc2cccnc2N(C)C)cc1F | -1.87 | 20.2 | -8.9 | -2.51 | 2.74 | 6.08 | 4.18 | 21.9 | 8.37 | 24.1 | -5.49
Cc1nc(C2CCCN2Cc2nc(C)c(C)o2)no1 (stereo not given) | -2.9 | 16.2 | -2.94 | -1.49 | -1.95 | 1.29 | 4.49 | -3.4 | 13.9 | 25.6 | -5.47
CCCC(=O)Nc1sc(C(=O)OCC)c(C)c1C#N | 0.0516 | 7.79 | 24.2 | -8.77 | -5.42 | 8.39 | 10.4 | -0.547 | 1.06 | 16.7 | -3.68
Cc1noc2ncc(C(=O)NCC3CCN(C(C)C)C3)cc12 (stereo not given) | -2.65 | 2.63 | 2.21 | 2.67 | -6.58 | 4.21 | 4.34 | 4.5 | -0.49 | 4.88 | 3.24
